# Measured values reported in PubChem BioAssay.
# Calls of active or inactive are those of the source. Unless noted, the rule behind the calls is not given here.
# Experiments:
# [1] = compound effects on lung adenocarcinoma cell viability – A549, calcein-AM fluorescence, 48 h, basal, profiling panel (AID 1162); conditions: higher = more signal; note: test concentration not given here
# [2] = compound effects on differentiated 3T3-L1 adipocyte viability – cell-based, 3T3-L1 adipocytes, calcein-AM fluorescence, 48 h, basal, profiling panel (AID 1163); conditions: 3T3-L1 adipocytes viability, higher = more signal; note: test concentration not given here
# [3] = compound effects on hepatocellular carcinoma cell viability – HepG2, calcein-AM fluorescence, 48 h, basal, profiling panel (AID 1164); conditions: higher = more signal; note: test concentration not given here
# [4] = compound effects on multiple myeloma cell viability – MM1S, calcein-AM fluorescence, 48 h, basal, profiling panel (AID 1165); conditions: higher = more signal; note: test concentration not given here
# [5] = calcein-AM signal in unstimulated myeloma cells – cell-based, calcein-AM fluorescence, 48 h, PK04 Diversity Set, profiling panel (AID 1166); conditions: RPMI8226 myeloma viability, higher = more signal;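 note: cells grown under basal conditions without added stimulus; test concentration not given here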
# [6] = JC-1 mitochondrial signal, unstimulated HepG2 cells – cell-based, JC-1 fluorescence, 24 h, 100 nL compound, profiling panel (AID 1167); conditions: HepG2 mitochondrial potential, higher = more signal; note: test concentration not given here
# [7] = JC-1 mitochondrial signal, unstimulated adipocytes – cell-based, JC-1 fluorescence, 3T3-L1 adipocytes, 24 h, 100 nL compound, profiling panel (AID 1168); conditions: JC-1 mitochondrial fluorescence, higher = more signal, called active from +8 up or from −8 down; note: test concentration not given here
# [8] = JC-1 mitochondrial signal, unstimulated myeloma cells – cell-based, JC-1 fluorescence, RPMI8226, 24 h, 100 nL compound, profiling panel (AID 1169); conditions: JC-1 mitochondrial potential fluorescence, higher = more signal; note: test concentration not given here
# [9] = JC-1 mitochondrial signal, unstimulated MM1S myeloma – cell-based, JC-1 fluorescence, 24 h, 100 nL compound, profiling panel (AID 1170); conditions: MM1S mitochondrial potential, higher = more signal; note: test concentration not given here
# [10] = resazurin metabolic signal in A549 cells – cell-based, resazurin fluorescence, 24 h, PK04 Diversity Set, profiling panel (AID 1171); conditions: A549 viability, higher = more signal, called active from +8 up or from −8 down; note: test concentration not given here
# [11] = resazurin metabolic signal in HepG2 cells – cell-based, resazurin fluorescence, 24 h, PK04 Diversity Set, profiling panel (AID 1172); conditions: HepG2 viability, higher = more signal; note: test concentration not given here
# [12] = budding yeast growth changes without added modifier – OD600, strain BY4716, 24 h, basal condition, primary screen (AID 1173); conditions: S. cerevisiae BY4716 growth, OD600, 24 h; higher = more signal, called active from +8 up or from −8 down
# [13] = viability profiling in MM1S myeloma cells – cell-based, resazurin fluorescence, basal, 24 h, PK04 Diversity Set, profiling panel (AID 1174); conditions: higher = more signal, called active from +8 up or from −8 down; note: test concentration not given here
# [14] = molecular target: Dihydroorotate dehydrogenase (quinone), mitochondrial (Plasmodium falciparum (isolate 3D7)) (UniProt Q08210); test: inhibition of P. falciparum DHODH – biochemical, C-terminal His tag, absorbance 600 nm, primary screen (AID 1175); conditions: PfDHODH enzyme, DCIP absorbance 600 nm; higher = more signal, called active from +8 up or from −8 down;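 note: recombinant parasite enzyme with a five histidine tag at its C terminus; test concentration not given here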
# Chain of Dihydroorotate dehydrogenase (quinone), mitochondrial (Plasmodium falciparum (isolate 3D7)) (Q08210 whole entry, looked up): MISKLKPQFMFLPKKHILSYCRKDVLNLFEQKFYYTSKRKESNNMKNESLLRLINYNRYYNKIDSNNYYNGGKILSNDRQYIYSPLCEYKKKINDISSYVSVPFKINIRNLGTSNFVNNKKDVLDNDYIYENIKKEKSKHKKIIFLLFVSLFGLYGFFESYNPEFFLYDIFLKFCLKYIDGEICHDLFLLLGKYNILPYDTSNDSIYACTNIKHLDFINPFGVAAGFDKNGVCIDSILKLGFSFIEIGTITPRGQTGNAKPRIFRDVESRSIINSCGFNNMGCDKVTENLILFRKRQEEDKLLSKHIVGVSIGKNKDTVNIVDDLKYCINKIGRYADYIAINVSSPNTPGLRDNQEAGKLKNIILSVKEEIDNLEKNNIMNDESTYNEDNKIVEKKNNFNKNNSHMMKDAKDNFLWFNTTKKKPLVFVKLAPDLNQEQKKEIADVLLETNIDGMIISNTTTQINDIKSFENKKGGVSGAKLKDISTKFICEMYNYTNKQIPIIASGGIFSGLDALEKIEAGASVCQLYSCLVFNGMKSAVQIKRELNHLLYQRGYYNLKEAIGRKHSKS
# [15] = inhibition of PAO1 biofilm formation – strain PAO1, LB-PBS medium, absorbance 600 nm, primary screen (AID 1176); note: test concentration not given here; conditions: P. aeruginosa PAO1 growth/biofilm, A600, 12 h; higher = more signal
# [16] = growth modulation of vineyard yeast isolate – strain RM11-1a, OD600, basal, 24 h, primary screen (AID 1177);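 note: cultures grown under basal conditions with no added stressor; test concentration not given here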; conditions: S. cerevisiae RM11-1a growth, OD600, 24 h; higher = more signal, called active from +8 up or from −8 down
# [17] = growth of efflux-deficient E. coli DRC39 – strain DRC39, OD650, 24 h, E. coli filamentation inducers, primary screen (AID 1178);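 note: growth measured as culture turbidity by optical density at 650 nm; test concentration not given here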; conditions: E. coli DRC39 acrAB, higher = more signal, called active from +8 up or from −8 down
# [18] = growth of efflux-deficient E. coli DRC39 – strain DRC39, OD650, 48 h, E. coli filamentation inducers, primary screen (AID 1179);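 note: screen aims at cell division blockers that make cells filament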; conditions: E. coli DRC39 delta-acrAB growth, higher = more signal, called active from +8 up or from −8 down
# [19] = viability profiling in RPMI8226 myeloma cells – cell-based, resazurin fluorescence, basal, 24 h, PK04 Diversity Set, profiling panel (AID 1180); conditions: higher = more signal;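 note: RPMI8826 multiple myeloma cell line at 5000 cells per well; test concentration not given here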
# [20] = molecular target: E3 ubiquitin-protein ligase XIAP (Homo sapiens) (UniProt P98170); test: small molecules binding XIAP protein – biophysical, small-molecule microarray, fluorescence 635 nm, primary screen (AID 1181); conditions: higher = more signal;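 note: score merges 667 nm emission and signal to noise over triplicate slides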
# Chain of E3 ubiquitin-protein ligase XIAP (Homo sapiens) (P98170 whole entry, looked up): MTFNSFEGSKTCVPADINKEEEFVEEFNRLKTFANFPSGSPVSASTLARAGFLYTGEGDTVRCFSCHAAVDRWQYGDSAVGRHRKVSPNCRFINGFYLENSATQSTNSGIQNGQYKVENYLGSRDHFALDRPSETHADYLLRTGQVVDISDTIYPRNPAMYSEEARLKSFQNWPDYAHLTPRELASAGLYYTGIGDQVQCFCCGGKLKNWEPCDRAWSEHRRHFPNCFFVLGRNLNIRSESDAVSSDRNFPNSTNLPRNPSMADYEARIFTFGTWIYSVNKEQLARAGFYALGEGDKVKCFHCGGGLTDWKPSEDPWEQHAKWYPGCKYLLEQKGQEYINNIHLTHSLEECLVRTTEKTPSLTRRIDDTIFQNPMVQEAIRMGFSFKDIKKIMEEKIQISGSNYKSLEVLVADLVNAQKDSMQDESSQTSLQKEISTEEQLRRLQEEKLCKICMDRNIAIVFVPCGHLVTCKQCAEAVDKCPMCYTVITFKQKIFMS
Compound,z-score [1],z-score [2],z-score [3],z-score [4],z-score [5],z-score [6],z-score [7],z-score [8],z-score [9],z-score [10],z-score [11],z-score [12],z-score [13],composite z-score [14],z-score [15],z-score [16],z-score [17],z-score [18],z-score [19],composite z-score [20]
C=C(C)C(=O)OC[C@H]1CN2[C@@H](CC[C@@H](C)[C@@H]2c2ccc(Br)cc2)C(=O)O1,0.824,0.278,1.33,0.244,-1.34,0.393,-0.142 (inactive),-0.521,-0.197,0.634 (inactive),0.497,-1.84 (inactive),-0.255 (inactive),0.672 (inactive),-0.136 (inactive),0.912 (inactive),0.644 (inactive),-1.77 (inactive),-0.314,0.256
Cc1ccc2[nH]c3nc(CCCn4ccnc4-c4ccccc4)nnc3c2c1,0.0515,0.339,-0.18,1.05,0.392,-0.807,1.1 (inactive),0.738,-0.867,0.384 (inactive),-0.256,-0.104 (inactive),-1.15 (inactive),0.411 (inactive),0.0737 (inactive),-0.212 (inactive),0.164 (inactive),0.183 (inactive),-0.976,-0.119
COc1cccc([C@H]2Oc3ccc(OC)cc3C(=NOCC[C@@H]3C=C[C@H](OC(C)=O)[C@@H](COC(C)=O)O3)[C@@H]2O)c1,-0.34,-0.542,-0.744,0.445,-1.19,-1.28,-1.16 (inactive),-0.209,-1.04,-0.945 (inactive),-0.76,0.813 (inactive),-0.698 (inactive),0.472 (inactive),0.0767 (inactive),0.614 (inactive),0.688 (inactive),-0.53 (inactive),-0.583,0.0123
COc1cccc([C@H]2Oc3ccc(OC)cc3C(=NO[C@@H](C)c3cc(-c4c(C)cc(C)cc4C)no3)[C@@H]2O)c1,-0.744,-0.583,-1.08,-1.38,-0.845,-2.54,-2.31 (inactive),0.118,0.463,0.321 (inactive),-0.406,1.18 (inactive),0.0117 (inactive),-2.77 (inactive),0.523 (inactive),1.96 (inactive),0.243 (inactive),-1.43 (inactive),-0.116,-0.336
CC(C)CON=C1C[C@@H](O)[C@@H](O)[C@@H]2[C@@H]3C(=O)N([C@@H](C)c4ccccc4)C(=O)[C@@H]3CC[C@@H]12,-0.398,-0.63,-0.829,-0.79,0.336,-0.889,-0.72 (inactive),0.638,-0.389,0.0092 (inactive),-0.161,0.221 (inactive),-0.827 (inactive),0.291 (inactive),1.6 (inactive),-0.251 (inactive),-0.286 (inactive),-0.112 (inactive),-0.534,0.209
O=C1CCCC=C1C(O)COCc1ccccc1 (stereo not given),0.384,-1.41,-1.13,-0.265,0.729,-0.143,-0.649 (inactive),0.728,-0.0651,0.0235 (inactive),-0.178,-0.971 (inactive),-0.155 (inactive),0.438 (inactive),0.402 (inactive),0.902 (inactive),-0.227 (inactive),-0.477 (inactive),0.13,-0.02
CON=C(C)CCN1CCCc2nc(C)c(C)cc21,0.604,0.542,0.926,-1.56,-0.0679,0.791,-0.195 (inactive),0.538,0.11,0.161 (inactive),-0.183,-0.899 (inactive),-0.136 (inactive),-0.329 (inactive),0.0981 (inactive),-0.1 (inactive),0.213 (inactive),-1.7 (inactive),-0.22,0.346
COC(=O)[C@H](C)NC(=O)CCC1CC(OC(=O)NCCc2ccc(F)cc2)CC2(CCCC(COC(=O)NCC3CCCCC3)O2)O1 (stereo not given in full),-0.111,0.851,-1.36,-0.574,-1.85,-0.717,0.497 (inactive),0.785,-0.771,0.541 (inactive),0.427,-0.491 (inactive),1.05 (inactive),-2.53 (inactive),-0.919 (inactive),0.363 (inactive),-0.603 (inactive),-0.741 (inactive),0.13,0.514
CO[C@@H]1COC(=O)[C@H](CCSC)NC(=O)CC=C[C@@H](C)COC(=O)[C@@H]2CCCN2C(=O)CC=C[C@H]1C,-0.25,-0.094,0.182,0.105,0.339,0.754,0.579 (inactive),-0.79,0.326,0.285 (inactive),0.64,-0.691 (inactive),0.89 (inactive),-0.0517 (inactive),-0.92 (inactive),-0.572 (inactive),-0.0629 (inactive),-0.733 (inactive),0.652,-0.0277
COC(=O)[C@H](C)NC(=O)CCC1CC(OC(=O)NCc2cccc3ccccc23)CC2(CCCC(COC(=O)NCc3cccc(C(F)(F)F)c3)O2)O1 (stereo not given in full),0.826,-0.508,-0.918,-3.11,-0.0274,-0.707,0.733 (inactive),-0.742,-0.905,-1.16 (inactive),-0.599,-0.458 (inactive),0.47 (inactive),-1.5 (inactive),0.593 (inactive),-0.968 (inactive),-0.289 (inactive),-0.456 (inactive),0.297,0.14
O=C(NN=C1C[C@@H](O)[C@@H](O)[C@@H]2[C@@H]3C(=O)N(c4ccc(F)cc4F)C(=O)[C@@H]3CC[C@H]12)OCc1ccccc1,-0.299,-0.198,-1.39,-0.46,0.707,0.344,0.533 (inactive),0.0563,-0.741,1.88 (inactive),2.08,-0.814 (inactive),1.23 (inactive),-0.25 (inactive),-0.258 (inactive),-1.35 (inactive),0.574 (inactive),0.573 (inactive),0.86,-0.152
CCC1=NOC(CCC2CC(OC(=O)NCc3cccc4c3OCO4)CC3(CCCC(COC(=O)NCCc4ccc(Cl)cc4)O3)O2)C1 (stereo not given),-0.584,-0.55,-0.303,0.396,-0.961,-0.803,0.453 (inactive),0.0772,-0.398,0.137 (inactive),0.22,0.519 (inactive),-0.0555 (inactive),-0.362 (inactive),0.52 (inactive),0.0088 (inactive),0.137 (inactive),0.377 (inactive),0.73,-0.0476
